# PubChem BioAssay (NCI)
# About 83,000 compounds went through this panel and 20% of them were active in at least one assay; those are over-represented in the sample as a whole.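 Growth was measured after 48 h exposure to one concentration of compound in 96-well plates. Values under 10 count as active.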 A number with no mark means an inactive call.
# Test system: RXF 393 renal
# Test: NCI-60 one-dose screen, 48 h (100 = growth as untreated, 0 = no growth, -100 = all killed)
# Conditions: 10 µM unless noted
row,SMILES,growth
1,CC(C)(CO)N(CCO)CCO,104%
2,CCOC(=O)c1c(C)c2c(n1C)CSc1cc(S(=O)(=O)c3ccccc3)c(=O)[nH]c1-2,44.3% [100 µM]
3,Clc1ccc(-c2cn3ccsc3n2)c(Cl)c1Cl,95.2%
4,CS(=O)(=O)Cc1cnc(C2OCCO2)s1,116%

# Test system: SF-268 CNS
# Test: as above
# Conditions: 10 µM unless noted
row,SMILES,growth
1,O=c1ccc2nc(C(F)(F)F)nn(-c3ccccc3)c-2c1,77.4%
2,O=P(O)(O)OCC1OC(n2cnc3c(NCc4ccccc4)ncnc32)C(O)C1O (centres undefined),36.3%
3,Cc1cc2nc(-c3c(-c4ccc(F)cc4)nc4sccn34)[nH]c2cc1C,90.8%
4,CCOC(=O)N1CCN(S(=O)(=O)c2oc(-c3ccc(Cl)cc3)nc2C#N)CC1,109%
5,CCCCCCCCn1ccc2cc(NC(=O)Cn3cc(CN4CCN(CC)CC4)nn3)ccc21,76.7%
6,CC12CCC(/C(=C/NNc3ccc([N+](=O)[O-])cc3[N+](=O)[O-])C1=O)C2(C)C (centres undefined),77.8%
7,COc1ccc(/C(C)=C(\c2ccc(OCCN3CCCCCC3)cc2)c2ccc(OC(=O)c3ccccc3)cc2)cc1,44.4%
8,O=C(N/N=C/c1ccc([N+](=O)[O-])cc1)c1ccc2nc(-c3ccc(Cl)cc3)[nH]c2c1,48.5%
9,COc1cc(/C=C\c2cc(/C=C\c3ccc(O)c(OC)c3)n(C(=O)CNc3ccc(Cl)cc3)n2)ccc1O,25.5%
10,CN(C)c1ccc(-c2cc(-c3ccc(Nc4nc(Nc5ccc(Cl)cc5)nc(Nc5ccc(Cl)cc5)n4)cc3)nc(N)c2C#N)cc1,94.9%
11,Nc1ccc([N+](=O)[O-])cc1N=C/C=C/c1ccccc1,51.4%
12,Cc1nc2sc(C(=O)Nc3cccc(Cl)c3)c(N)c2cc1C(O)c1ccccc1 (centres undefined),42.3%
13,COc1cc(C2=NN(C(C)=O)C(c3ccc(N(C)C)cc3)C2)cc(OC)c1OC (centres undefined),105%
14,COc1cc2c(cc1O)[C@@]1(C)[C@H](c3ccccc3Br)OC(=O)N1CC2,94.7%
15,CC1(C)CC[C@]2(C(=O)O)CC[C@]3(C)C(=CC[C@@H]4[C@@]5(C)C[C@@H](Cc6cn([C@@H]7O[C@H](CO)[C@@H](O)[C@H](O)[C@H]7O)nn6)[C@H](O)C(C)(C)[C@@H]5CC[C@]43C)[C@@H]2C1,103%
16,COc1cccc(Nc2ccnc3[nH]c4ccc([N+](=O)[O-])cc4c23)c1,60.7%
17,N#Cc1c(NC(=O)c2cccs2)[n+]([O-])c2ccc(Cl)cc2[n+]1[O-],106%
18,O=C1Nc2ccc(F)cc2/C1=N/c1nnc(Sc2ccccc2)s1,94.2%
19,COc1ccc(/C=C/C(=O)c2ccc(NC(=O)CSc3nnc(-c4cc(-c5ccccc5)nc5ccccc45)n3-c3ccccc3)cc2)cc1,98.3%
20,CCN1C(=O)N(CC)C2C1NN=C1SCC(=O)N12 (centres undefined),98.6%

row,SMILES,growth
1,CC(=O)N/C(=C1/OC(C(O)C(O)C(O)CO)CN1C)[P+](c1ccccc1)(c1ccccc1)c1ccccc1 (centres undefined),102%
2,CCOC(=O)Nc1nc2ccc(SCC(C)C)cc2s1,45.2%
3,NNC(=S)N/N=C/c1ccccn1,42.9%
4,Cc1[nH]c(/C=C/C(=O)c2ccc(C(F)(F)F)c(F)c2)c(C)c1C(=O)NCC(C)C,95.8%
5,N#Cc1c(N2CCOCC2)nc(=S)[nH]c1-c1ccccc1,87.3%
6,Cc1cc(N2CCCCC2)nc(N2CCN(CC(=O)Nc3ccc4c(ccn4Cc4ccccc4)c3)CC2)n1,80.5%
7,CC(C)c1ccc(C(=O)Nc2sc3cc(O)ccc3c2C#N)cc1,44.8%
8,O=C(/C=C/C12c3ccccc3C(c3ccccc31)C1C(=O)NC(=O)C12)c1ccccn1 (centres undefined),24.1%
9,CC(C)CSc1oc(-c2ccccc2)nc1S(=O)(=O)c1ccccc1,87.3%
10,O=C(/C=C/c1ccc(Br)cc1)c1ccc(-n2cc(CN3CCN(c4cc5c(cc4F)c(=O)c(C(=O)O)cn5C4CC4)CC3)nn2)cc1,72.6%
11,Nc1c(C(=O)Nc2ccncc2)sc2nc3c(cc12)CCCCC3,99.5%
12,O=C(CCCCCCN1CC(=O)N2[C@@H](C3CCCCC3)c3[nH]c4ccccc4c3C[C@H]2C1=O)NO,106%
13,COc1ccc2[nH]cc(-c3nc(-c4cn(C)c5ccncc45)cs3)c2c1,87.1%
14,O=C(/C=C\c1ccco1)/C=C/c1ccco1,113%
15,O=C1NC(=C(Cl)Cl)/C(=N/S(=O)(=O)N2CCCCC2)N1,28.3%
16,COc1ccc(C2=Nc3c(N)ncnc3NC(c3cccc(Nc4ccnc5cc(C(F)(F)F)ccc45)c3)C2)cc1 (centres undefined),56.9%
17,CC(C)(CO)N(CCO)CCO,104%
18,CCOC(=O)c1c(C)c2c(n1C)CSc1cc(S(=O)(=O)c3ccccc3)c(=O)[nH]c1-2,40.5% [100 µM]
19,Clc1ccc(-c2cn3ccsc3n2)c(Cl)c1Cl,102%
20,CS(=O)(=O)Cc1cnc(C2OCCO2)s1,93.1%
